# Laboratory results published in PubChem BioAssay.
# Calls of active or inactive are those of the source.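 How the source made its calls, unless noted: active means fluorescence slope after compound addition differing from the mean of all screened samples at 99.7% confidence, in either direction; inactive means the rest.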
# Molecular target: Alpha-2C adrenergic receptor (Homo sapiens) (UniProt P18825)
# Assay: compounds altering alpha2C-coupled GIRK flux – cell-based, HEK293 alpha2C/GIRK1/2, thallium flux, primary screen (AID 624);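 further: slope of fluorescence ratio to pre-addition baseline per second over 15 to 24 s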
# Conditions: thallium flux BTC fluorescence, at 10 µM, actives lie on both sides
# Sequence of Alpha-2C adrenergic receptor (Homo sapiens) (P18825 whole entry, looked up): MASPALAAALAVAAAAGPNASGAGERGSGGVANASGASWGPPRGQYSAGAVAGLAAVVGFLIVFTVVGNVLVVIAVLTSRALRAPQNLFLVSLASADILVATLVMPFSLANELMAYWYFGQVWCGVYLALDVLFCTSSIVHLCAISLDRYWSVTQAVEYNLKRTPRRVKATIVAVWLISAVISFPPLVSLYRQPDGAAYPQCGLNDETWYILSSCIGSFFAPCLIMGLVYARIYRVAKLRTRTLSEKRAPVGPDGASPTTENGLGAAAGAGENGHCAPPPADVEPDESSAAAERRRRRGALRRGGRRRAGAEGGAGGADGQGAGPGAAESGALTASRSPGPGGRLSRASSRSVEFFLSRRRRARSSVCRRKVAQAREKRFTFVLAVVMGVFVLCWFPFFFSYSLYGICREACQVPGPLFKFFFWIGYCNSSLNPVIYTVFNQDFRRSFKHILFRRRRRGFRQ
row,SMILES,slope
1,CCN1CCN(C(CNC(=O)c2ccc3c(c2)OCO3)c2cccnc2)CC1 (stereo not given),0.00612 (inactive)
2,Cc1cccnc1-n1c(CCN2C(=O)c3ccccc3C2=O)nc2ccccc2c1=O,0.00629 (inactive)
3,COc1cc2c(N3CCOCC3)cc(O)c(CC(=O)Nc3ccccc3)c2cc1OC,0.00641 (inactive)
4,Cc1ccc(-c2nc3cc(NC(=O)C(C)C)ccc3o2)cc1C,0.00605 (inactive)
5,Cc1ccc(-c2nnc(N3CCN(C(=O)CN4C(=O)c5ccccc5C4=O)CC3)c3ccccc23)cc1,0.00522 (inactive)
6,Cc1cccc(OCC(=O)N(Cc2cccs2)C2CCS(=O)(=O)C2)c1C (stereo not given),0.00768 (inactive)
7,CCN(CC)C(=O)Cn1c(=O)n(Cc2ccccc2Cl)c2c1c(=O)n(C)c(=O)n2C,0.00765 (inactive)
8,CCOc1ccccc1NC(=O)CCSc1nc2n[nH]c(C)c2c(=N)n1-c1ccccc1Cl,0.00336 (inactive)
9,COc1ccc(N2C(=O)CCC(C(=O)N3CCCCC3)C2c2ccc(OC)c(OC)c2)cc1 (stereo not given),0.00625 (inactive)
10,COCCNC(=O)C(c1ccc(O)cc1)N(Cc1ccco1)C(=O)CCC(=O)Nc1nccs1 (stereo not given),0.0061 (inactive)
11,C=CCN1C(=O)C2(/C(=C(\O)c3ccc4c(c3)OCCO4)C(=O)C(=O)N2CCCOC)c2ccccc21 (stereo not given),0.00507 (inactive)
12,COc1cc2[nH]c(=O)c(C(=O)NCCCN3CCCCC3)c(O)c2cc1OC,0.00574 (inactive)
13,CCc1[nH]nc2c1C1(CCN(C(=O)OCc3ccccc3)CC1)C(C#N)=C(N)O2,0.00458 (inactive)
14,O=C(Nc1cccc2ccccc12)N1CCN(c2ccccc2)CC1,0.00612 (inactive)
15,CC(=O)N1CCC(N(C(=O)Nc2ccc(C)c(C)c2)C2CCCC2)CC1,0.0055 (inactive)
16,O=C1CCCc2nc(N3CCCCC3)sc21,0.00423 (inactive)
17,C=CCOc1ccc(C2/C(=C(\O)c3c(C)[nH]c(C(=O)OC)c3C)C(=O)C(=O)N2CCN(C)C)cc1 (stereo not given),0.00355 (inactive)
18,Cc1cc(NC(=O)c2cccc(S(=O)(=O)N3CC(c4ccccc4)CC3=O)c2)no1 (stereo not given),0.00664 (inactive)
19,CCN(CCCNC(=O)CC1Oc2ccc(C)cc2NC1=O)Cc1ccccc1 (stereo not given),0.00631 (inactive)
20,CN1CCc2nc(SCCOc3ccccc3)c(C#N)cc2C1,0.00342 (inactive)

row,SMILES,slope
1,COc1ccc(S(=O)(=O)N2CCC(C(=O)Nc3c(F)cccc3F)CC2)cc1,0.00504 (inactive)
2,Cc1nc2ccc(NC(=O)NCc3ccco3)cc2s1,0.00475 (inactive)
3,CCNc1ccc(C(=O)OCC)cc1NC(=O)c1cc(S(=O)(=O)N2CCOCC2)ccc1C,0.00574 (inactive)
4,CC1CCN(c2nc3c(c(=O)n(C)c(=O)n3C)n2Cc2ccccc2)CC1,0.00388 (inactive)
5,O=C(Oc1cc2oc(=O)c3c(c2cc1Cl)CCCC3)c1ccco1,0.00588 (inactive)
6,CCOC(=O)CNC(=O)CSc1nc(N)cc(N)n1,0.00537 (inactive)
7,CCCC(=O)C1=C(N(C)c2ccccc2)CC(C)(C)C(C(=O)OC)C1=O (stereo not given),0.00268 (inactive)
8,CCOC(=O)c1ccc(N2C(=O)CC(N(C)CCc3ccc(OC)c(OC)c3)C2=O)cc1 (stereo not given),0.00246 (inactive)
9,COc1ccc(C2=NOC(C(=O)NC3CCCCC3)C2)cc1OC (stereo not given),0.00464 (inactive)
10,CCOC(=O)c1cc(CC)sc1NC(=O)CCC(=O)O,0.00617 (inactive)
11,O=C(C1CCN(c2nnc(-n3cccc3)s2)CC1)N1CCOCC1,0.00592 (inactive)
12,Cn1cc(Br)c(C(=O)NC2CCCCC2)n1,0.00924 (inactive)
13,CC1NC2(C(=O)N(Cc3ccccc3)c3ccccc32)C2C(=O)N(c3ccccc3)C(=O)C12 (stereo not given),0.0066 (inactive)
14,O=C1CC(N2CCN(C3CCc4ccccc4C3)CC2)C(=O)N1c1ccccc1 (stereo not given),0.00552 (inactive)
15,CCCOc1cccc(C(=O)Nc2cc(NC(=O)c3ccco3)ccc2OC)c1,0.00685 (inactive)
16,Cn1c(SCC(=O)Nc2ccc3c(c2)OCO3)nnc1-c1cnccn1,0.00395 (inactive)
17,CC1CCN(S(=O)(=O)c2cccc(C(=O)Nc3ccccn3)c2)CC1,0.00478 (inactive)
18,CC(=O)Nc1ccc(N=Cc2nc(-c3ccc(C)cc3)oc2O)cc1,0.00463 (inactive)
19,CN(C(=O)C1CCCO1)c1nnc(-c2ccncc2)s1 (stereo not given),0.00538 (inactive)
20,CCOC(=O)c1[nH]c(C)c(C(=O)NC)c1C,0.00529 (inactive)

# Tested on: not listed separately
# Assay: blockers of RIG-like receptor reporter activation – cell-based, Sendai virus stimulus, luciferase, 10K MLSCN set, TLR/RLR signaling modifier project, primary screen (AID 602276;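 active means inhibition at or above 50% at 10 µM; inactive means inhibition below 50%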;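 further: firefly luciferase from ISG56 promoter only with Renilla not read in this screen; 0% = Sendai virus plus DMSO and 100% = medium plus DMSO without virus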)
# Conditions: HEK293 RL24 IRF3 luciferase reporter, at 10 µM, active compounds read high
row,SMILES,inhibition
1,CCN1CCN(C(CNC(=O)c2ccc3c(c2)OCO3)c2cccnc2)CC1 (stereo not given),-18.9% (inactive)
2,Cc1cccnc1-n1c(CCN2C(=O)c3ccccc3C2=O)nc2ccccc2c1=O,2.74% (inactive)
3,COc1cc2c(N3CCOCC3)cc(O)c(CC(=O)Nc3ccccc3)c2cc1OC,-3.63% (inactive)
4,Cc1ccc(-c2nc3cc(NC(=O)C(C)C)ccc3o2)cc1C,19.2% (inactive)
5,Cc1ccc(-c2nnc(N3CCN(C(=O)CN4C(=O)c5ccccc5C4=O)CC3)c3ccccc23)cc1,8.25% (inactive)
6,Cc1cccc(OCC(=O)N(Cc2cccs2)C2CCS(=O)(=O)C2)c1C (stereo not given),13.8% (inactive)
7,CCN(CC)C(=O)Cn1c(=O)n(Cc2ccccc2Cl)c2c1c(=O)n(C)c(=O)n2C,2.5% (inactive)
8,CCOc1ccccc1NC(=O)CCSc1nc2n[nH]c(C)c2c(=N)n1-c1ccccc1Cl,3.64% (inactive)
9,COc1ccc(N2C(=O)CCC(C(=O)N3CCCCC3)C2c2ccc(OC)c(OC)c2)cc1 (stereo not given),12.8% (inactive)
10,COCCNC(=O)C(c1ccc(O)cc1)N(Cc1ccco1)C(=O)CCC(=O)Nc1nccs1 (stereo not given),-12.6% (inactive)
11,C=CCN1C(=O)C2(/C(=C(\O)c3ccc4c(c3)OCCO4)C(=O)C(=O)N2CCCOC)c2ccccc21 (stereo not given),20.5% (inactive)
12,COc1cc2[nH]c(=O)c(C(=O)NCCCN3CCCCC3)c(O)c2cc1OC,-5.59% (inactive)
13,CCc1[nH]nc2c1C1(CCN(C(=O)OCc3ccccc3)CC1)C(C#N)=C(N)O2,17.6% (inactive)
14,O=C(Nc1cccc2ccccc12)N1CCN(c2ccccc2)CC1,8.28% (inactive)
15,CC(=O)N1CCC(N(C(=O)Nc2ccc(C)c(C)c2)C2CCCC2)CC1,11.1% (inactive)
16,O=C1CCCc2nc(N3CCCCC3)sc21,-57.2% (inactive)
17,C=CCOc1ccc(C2/C(=C(\O)c3c(C)[nH]c(C(=O)OC)c3C)C(=O)C(=O)N2CCN(C)C)cc1 (stereo not given),13.2% (inactive)
18,Cc1cc(NC(=O)c2cccc(S(=O)(=O)N3CC(c4ccccc4)CC3=O)c2)no1 (stereo not given),8.54% (inactive)
19,CCN(CCCNC(=O)CC1Oc2ccc(C)cc2NC1=O)Cc1ccccc1 (stereo not given),-5.16% (inactive)
20,CN1CCc2nc(SCCOc3ccccc3)c(C#N)cc2C1,-2.8% (inactive)

row,SMILES,inhibition
1,COc1ccc(S(=O)(=O)N2CCC(C(=O)Nc3c(F)cccc3F)CC2)cc1,-10.2% (inactive)
2,Cc1nc2ccc(NC(=O)NCc3ccco3)cc2s1,-22.3% (inactive)
3,CCNc1ccc(C(=O)OCC)cc1NC(=O)c1cc(S(=O)(=O)N2CCOCC2)ccc1C,-4.65% (inactive)
4,CC1CCN(c2nc3c(c(=O)n(C)c(=O)n3C)n2Cc2ccccc2)CC1,12.3% (inactive)
5,O=C(Oc1cc2oc(=O)c3c(c2cc1Cl)CCCC3)c1ccco1,4.58% (inactive)
6,CCOC(=O)CNC(=O)CSc1nc(N)cc(N)n1,1.91% (inactive)
7,CCCC(=O)C1=C(N(C)c2ccccc2)CC(C)(C)C(C(=O)OC)C1=O (stereo not given),9.63% (inactive)
8,CCOC(=O)c1ccc(N2C(=O)CC(N(C)CCc3ccc(OC)c(OC)c3)C2=O)cc1 (stereo not given),-7.6% (inactive)
9,COc1ccc(C2=NOC(C(=O)NC3CCCCC3)C2)cc1OC (stereo not given),14.9% (inactive)
10,CCOC(=O)c1cc(CC)sc1NC(=O)CCC(=O)O,22% (inactive)
11,O=C(C1CCN(c2nnc(-n3cccc3)s2)CC1)N1CCOCC1,7.65% (inactive)
12,Cn1cc(Br)c(C(=O)NC2CCCCC2)n1,7.35% (inactive)
13,CC1NC2(C(=O)N(Cc3ccccc3)c3ccccc32)C2C(=O)N(c3ccccc3)C(=O)C12 (stereo not given),4.63% (inactive)
14,O=C1CC(N2CCN(C3CCc4ccccc4C3)CC2)C(=O)N1c1ccccc1 (stereo not given),17.3% (inactive)
15,CCCOc1cccc(C(=O)Nc2cc(NC(=O)c3ccco3)ccc2OC)c1,2.93% (inactive)
16,Cn1c(SCC(=O)Nc2ccc3c(c2)OCO3)nnc1-c1cnccn1,12.5% (inactive)
17,CC1CCN(S(=O)(=O)c2cccc(C(=O)Nc3ccccn3)c2)CC1,18.4% (inactive)
18,CC(=O)Nc1ccc(N=Cc2nc(-c3ccc(C)cc3)oc2O)cc1,1.5% (inactive)
19,CN(C(=O)C1CCCO1)c1nnc(-c2ccncc2)s1 (stereo not given),-12% (inactive)
20,CCOC(=O)c1[nH]c(C)c(C(=O)NC)c1C,9.49% (inactive)
